Compound activity: PubChem, National Center for Advancing Translational Sciences (NCATS)
Tau fluor counter: Counterscreen qHTS for Inhibitors of Tau Fibril Formation, Fluorescence Polarization; tau K18 P301L Alexa594 fluorescence, heparin fibrillization; Potency, µM (doses to about 57.7 µM); 280,000 tested, 0.93% active; further: nearly all actives have a fitted effect of over 55% in size
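Human tau K18 P301L (15 uM unlabeled, 0.24 uM Alexa 594-labeled) in 100 mM sodium acetate pH 7 with 20 uM heparin, 6 hr at 37 C. ThT 30 uM added, 1 hr ambient; Alexa 594 FP and total fluorescence read at 555/632 nm.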
FBPA coupling cs: qHTS Assay for Inhibitors of Fructose-1,6-bisphosphate Aldolase from Giardia Lamblia: Coupling assay counterscreen | 290,000 tested, 0.67% active | coupling enzyme system counterscreen, AmpLite Red fluorescence | activity change, negative = inhibition, % at 58.2 µM, hits read low; in the data active means activity change below about -30%
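First, compound is pin-transferred into glyceraldehyde-3-phosphate coupling-enzyme reagent at 57.5 uM final and held 10 min at RT. Next, substrate, coupling system and AmpLite Red are added. After 20 min RT, fluorescence (525/598 nm) is read.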
Tau FP inhib: qHTS for Inhibitors of Tau Fibril Formation, Fluorescence Polarization. K18 P301L tau heparin fibrillization, Alexa594 FP, 6 h. Microtubule-associated protein tau (Homo sapiens), P10636. Potency, µM (doses to about 57.7 µM), hits mostly inhibitors. 280,000 tested, 0.39% active; further: nearly all actives have a fitted effect of over 55% in size
Target sequence (P10636 561-689 P618L limits assumed): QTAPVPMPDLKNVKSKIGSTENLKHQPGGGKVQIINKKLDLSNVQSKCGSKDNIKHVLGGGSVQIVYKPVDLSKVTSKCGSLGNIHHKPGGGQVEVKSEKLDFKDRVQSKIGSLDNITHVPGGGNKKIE
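Compound effects on tau fibrillization are measured by Alexa 594 fluorescence polarization (ex 555, em 632 nm). K18 P301L tau is used at 15 uM with 0.24 uM labeled tracer, and 20 uM heparin induces aggregation over 6 hr at 37 C.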
Sfp PPTase inh: qHTS Assay for Inhibitors of Bacillus subtilis Sfp phosphopantetheinyl transferase (PPTase). Potency, µM, actives largely listed as inhibitors. Biochemical Sfp PPTase activity, qHTS. 310,000 tested, 3.5% active. AID 1490, 2009. 4'-phosphopantetheinyl transferase ffp (Bacillus subtilis), Q9F4F7;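 further: the enzyme is Sfp with the accession as filed and its product quenches rhodamine fluorescence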
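Sfp 15 nM + cpd, 15 min RT; start w/ rhodamine-CoA 5 uM, BHQ-2-YbbR 12.5 uM (final); 50 mM Hepes pH 7.6, 10 mM MgCl2, 0.01% NP-40, 0.01% BSA; read 525/598 nm at 0 and 30 min.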
Tau ThT inhib: qHTS for Inhibitors of Tau Fibril Formation, Thioflavin T Binding. recombinant tau K18 P301L (four-repeat tau fragment), heparin-induced fibrillization, ThT fluorescence. Potency, µM (titrated, usually from 57.4 µM), usual class: inhibitors. 270,000 tested, 2.1% active; further: nearly all actives have a fitted effect of over 55% in size
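Heparin-induced (20 uM) aggregation of recombinant human K18 P301L tau, 15 uM unlabeled with 0.24 uM labeled, pH 7 acetate buffer, 6 hr at 37 C with compound. Fibrils quantified by 30 uM ThT fluorescence after 1 hr ambient incubation.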
Each line names hits and unclear results; the compound was inactive in the other large screens; [ ] = remark or other dose. Sampled rows, rich in hits. Any-hit rate of the full collection: about 5.2%. Unless noted, the call rests on the fitted dose curve; in most records, active means well fitted curve in the direction sought with a large enough effect; inconclusive means small, poorly fitted or top-dose-only effect, or another doubt; inactive means no such curve, though single readings can be large; an effect the other way counts as inactive or inconclusive.

CN1CCN(C(=O)c2cc(COc3c(F)cccc3F)on2)CC1c1ccccc1 (stereo not drawn)	Sfp PPTase inh 10µM
COc1ccc(Cl)cc1NC(=O)N1CCC(CN2CCc3ccccc3C2)CC1	none (no result: FBPA coupling cs, Sfp PPTase inh)
Cc1sc2c(c1C)c(=O)n(CCc1ccccc1)c(=O)n2Cc1ccc(C(C)(C)C)cc1	none (no result: FBPA coupling cs, Sfp PPTase inh)
CC(C)Sc1ncc(Cl)c(C(=O)N(Cc2ccc(F)cc2)C2CCS(=O)(=O)C2)n1 (stereo not drawn)	none (no result: FBPA coupling cs, Sfp PPTase inh)
Fc1cccc(Cl)c1CNCCSc1nnnn1-c1ccccc1	none (no result: FBPA coupling cs, Sfp PPTase inh)
CCn1cc(C(=O)NC(=S)Nc2ccccc2[N+](=O)[O-])cn1	Sfp PPTase inh 79µM (no result: Tau fluor counter, FBPA coupling cs, Tau FP inhib, Tau ThT inhib)
N#CC1=C(N)SC(N)=C(C#N)C1Cc1ccccc1	Sfp PPTase inh inconclusive, Tau ThT inhib inconclusive
Fc1ccccc1NC(=S)Nc1cccc2cnccc12	FBPA coupling cs -32, Tau FP inhib inconclusive, Sfp PPTase inh 22µM, Tau ThT inhib inconclusive
Cc1ccc2cc(CN(CC3CCCO3)C(=S)NCc3ccco3)c(=O)[nH]c2c1C (stereo not drawn)	Sfp PPTase inh 32µM
O=C1NC(=S)SC1=C1CCCC1	Tau FP inhib inconclusive, Sfp PPTase inh 39.8µM, Tau ThT inhib inconclusive
CCOC(=O)c1nn(-c2ccc(OCC)cc2)c2nc(CC(C)C)c(C#N)c(=O)n12	Tau FP inhib inconclusive, Sfp PPTase inh 50.1µM
COC(=O)CSc1nc2ccccc2nc1SCC(=O)OC	Sfp PPTase inh 50.1µM
COCc1cc(O)c(O)c(O)c1-c1c(COC)cc(O)c(O)c1O	Tau fluor counter inconclusive, FBPA coupling cs -49, Tau FP inhib 6.3µM, Sfp PPTase inh 7.9µM, Tau ThT inhib 3.2µM
COc1cc(C(=O)N(Cc2cccnc2)Cc2cc3cc4c(cc3[nH]c2=O)OCCO4)cc(OC)c1OC	FBPA coupling cs -50
CCSc1nc2ccccc2n1C(=O)/C=C\c1ccc(OC)c(OC)c1	Tau FP inhib inconclusive, Sfp PPTase inh 50µM, Tau ThT inhib 10µM
COc1cc(C=O)c([N+](=O)[O-])cc1OC	Tau fluor counter inconclusive, FBPA coupling cs -61.3, Tau FP inhib 6.31µM, Tau ThT inhib 3.16µM
Fc1ccccc1N1CCN(c2c3c(nc4nncn24)CCC3)CC1	Tau ThT inhib inconclusive (no result: FBPA coupling cs, Sfp PPTase inh)
COc1cccc(C(=O)Nc2nnc(S(=O)(=O)N3CCCc4ccccc43)s2)c1	Tau ThT inhib inconclusive (no result: FBPA coupling cs, Sfp PPTase inh)
O=C1CCCC(=O)C1CS(=O)(=O)c1ccccc1	Tau FP inhib 28µM, Sfp PPTase inh 20µM, Tau ThT inhib 18µM
O=C(c1ccc(Cl)cc1)c1oc2ccccc2c1CS(=O)c1ccc(Cl)cc1 (stereo not drawn)	Sfp PPTase inh 56µM
FC1(F)C(F)(F)C(F)(F)C2(F)C(F)(F)C(F)(F)C(F)(F)C(F)(F)C2(F)C1(F)F (stereo not drawn)	none (no result: Tau fluor counter, FBPA coupling cs, Tau FP inhib, Tau ThT inhib)
O=c1c2ccccc2nc(/C=C/c2c[nH]c3ccccc23)n1CCO	Tau fluor counter 20µM[quencher], Tau FP inhib inconclusive, Tau ThT inhib inconclusive
NC(=O)c1ccc(N=Nc2c(-c3ccccc3)[nH]n(-c3ccccc3)c2=O)cc1	Tau fluor counter inconclusive, Tau ThT inhib inconclusive
O=C(O)C1CC[C@@](C(=O)O)(c2ccccc2)c2ccccc21 (stereo partly drawn)	none
O=C(NCc1ccco1)c1nn2c(C(F)(F)F)cc(-c3cccs3)nc2c1Br	Tau FP inhib inconclusive, Sfp PPTase inh 20µM, Tau ThT inhib 14µM
O=C(Nc1ccc(Cl)cc1)Nc1nnc(CSCc2ccccc2Cl)s1	Tau FP inhib inconclusive, Tau ThT inhib inconclusive
CC(C)OCCCn1c(SCc2ccccc2Cl)nc2c(sc3ccccc32)c1=O	none (no result: FBPA coupling cs, Sfp PPTase inh)
CCCCCCC(=O)N(O)C1CC(=O)N(c2ccc(C)cc2)C1=O (stereo not drawn)	Sfp PPTase inh 20µM, Tau ThT inhib inconclusive
CCOC(=O)c1cc(S(=O)(=O)NCc2ccc(C)cc2)[nH]n1	none (no result: FBPA coupling cs, Sfp PPTase inh)
O=C(/C=C/Nc1ccc(Nc2ccccc2)cc1)c1cccs1	Tau fluor counter 7.94µM[quencher], Tau FP inhib inconclusive, Tau ThT inhib 1.26µM
COC(=O)c1c(-c2ccco2)csc1NC(=O)C1CC=CCC1C(=O)O (stereo not drawn)	Sfp PPTase inh 13µM
O=C1CS(=O)(=O)C2(C(=O)Nc3ccccc32)N1c1cccc(Cl)c1 (stereo not drawn)	none (no result: FBPA coupling cs, Sfp PPTase inh)
c1ccc(-c2nc3nc4ccccc4nc3n2Cc2ccco2)cc1	Sfp PPTase inh 10µM, Tau ThT inhib inconclusive
O=C1NN(C(=O)Nc2ccc(Br)cc2)C(c2ccccc2)C1c1ccccc1 (stereo not drawn)	none (no result: Tau fluor counter, Tau FP inhib, Tau ThT inhib)
Cc1cc(N)c2cc(NC(=O)/C=C/c3ccccc3Cl)ccc2n1	Tau FP inhib inconclusive, Sfp PPTase inh 25.1µM, Tau ThT inhib inconclusive
C=C1C(=O)OC2CC1C(OC(C)=O)CC(C)=CCCC(C)=CCC[C@@]2(C)O (stereo partly drawn)	Tau ThT inhib inconclusive
c1ccc(N(c2ccccc2)c2nc(N3CCCC3)nc(-n3ccnc3)n2)cc1	Sfp PPTase inh 45µM, Tau ThT inhib inconclusive
CCSc1nc2ccccc2n1CC(N)=O	none
Cc1cccnc1Nc1nc(-c2ccccn2)cs1	Tau ThT inhib inconclusive
CSc1nnc(C)c(/C=C/Nc2ccc(F)cc2)n1	Tau ThT inhib inconclusive
COc1ccc(C)cc1NC(=O)C(=O)NCC(c1cccnc1)N1CCc2ccccc21 (stereo not drawn)	none (no result: FBPA coupling cs, Sfp PPTase inh)
Cc1ccc(-n2c(SCC(=O)NCC3CCCO3)nnc2-c2ccoc2C)cc1 (stereo not drawn)	none
CCN(CC)S(=O)(=O)c1ccc2c(c1)N(CC(=O)N(C)Cc1ccccc1)C(=O)CO2	none (no result: FBPA coupling cs, Sfp PPTase inh)
